From the supplement of paper PMC10849652
The full data set covers some 7,900 targets. This sample favours those with a hit. About 0.6% of all pairs of compound and target were hits.

compound: CO[C@H]1C[C@@H]2CC[C@@H](C)[C@@](O)(O2)C(=O)C(=O)N2CCCC[C@H]2C(=O)O[C@H]([C@H](C)C[C@@H]2CC[C@H](n3cnnn3)[C@H](OC)C2)CC(=O)[C@H](C)/C=C(\C)[C@@H](O)[C@@H](OC)C(=O)[C@H](C)C[C@H](C)/C=C/C=C/C=C/1C [zotarolimus]; assay: log2 fold change, soluble protein after heating vs DMSO (PISA); higher = thermal stabilisation; K562 cells, 10 uM, 30 min; active = over 0.2 and 3.5 SD of the protein, either way, in both replicates (recomputed)
Method in brief: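 K562 cells (2×10^6 cells/mL) were treated with 10 μM compound for 30 min, and aliquots were heated for 3 min over 48°C-58°C. Pooled aliquots were extracted in PBS with 0.5% NP-40 at 4°C, and the supernatant after 21,000xg for 90 min was measured by TMTpro 16plex LC-MS/MS with channel sums equalised. Reported thermal stability, relative to control samples and from duplicates, is a log2 fold change.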

Sequence of UniProt Q8IZL8 (Q8IZL8 whole entry, looked up): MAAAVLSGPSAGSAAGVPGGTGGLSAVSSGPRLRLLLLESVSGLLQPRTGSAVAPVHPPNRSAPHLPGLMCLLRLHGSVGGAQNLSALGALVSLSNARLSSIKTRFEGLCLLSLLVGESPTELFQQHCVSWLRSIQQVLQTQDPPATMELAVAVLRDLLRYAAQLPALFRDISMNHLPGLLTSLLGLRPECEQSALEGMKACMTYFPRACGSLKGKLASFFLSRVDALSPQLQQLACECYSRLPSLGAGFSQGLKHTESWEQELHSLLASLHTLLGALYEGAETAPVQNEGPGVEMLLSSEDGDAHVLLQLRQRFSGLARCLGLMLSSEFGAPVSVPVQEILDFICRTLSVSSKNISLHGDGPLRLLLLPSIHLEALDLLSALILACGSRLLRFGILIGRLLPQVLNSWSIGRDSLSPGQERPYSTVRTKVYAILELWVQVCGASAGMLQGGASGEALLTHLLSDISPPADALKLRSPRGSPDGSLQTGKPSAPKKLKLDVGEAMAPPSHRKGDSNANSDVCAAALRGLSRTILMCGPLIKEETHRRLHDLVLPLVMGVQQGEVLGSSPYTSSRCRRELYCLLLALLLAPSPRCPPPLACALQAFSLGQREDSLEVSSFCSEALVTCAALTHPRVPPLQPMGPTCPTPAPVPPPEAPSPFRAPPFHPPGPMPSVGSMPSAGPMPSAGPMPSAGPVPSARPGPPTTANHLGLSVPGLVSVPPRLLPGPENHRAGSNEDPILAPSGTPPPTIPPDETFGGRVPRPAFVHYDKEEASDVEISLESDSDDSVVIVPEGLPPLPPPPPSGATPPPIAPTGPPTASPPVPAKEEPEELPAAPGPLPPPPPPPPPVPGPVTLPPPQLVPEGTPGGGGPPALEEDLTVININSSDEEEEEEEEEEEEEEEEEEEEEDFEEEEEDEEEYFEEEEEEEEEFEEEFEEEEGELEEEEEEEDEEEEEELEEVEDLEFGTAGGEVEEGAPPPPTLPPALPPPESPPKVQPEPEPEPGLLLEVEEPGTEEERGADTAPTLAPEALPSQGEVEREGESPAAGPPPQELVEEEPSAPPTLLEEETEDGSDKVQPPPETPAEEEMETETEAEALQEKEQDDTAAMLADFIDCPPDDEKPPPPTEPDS
Sequence of UniProt Q6P4A8 (Q6P4A8 whole entry, looked up): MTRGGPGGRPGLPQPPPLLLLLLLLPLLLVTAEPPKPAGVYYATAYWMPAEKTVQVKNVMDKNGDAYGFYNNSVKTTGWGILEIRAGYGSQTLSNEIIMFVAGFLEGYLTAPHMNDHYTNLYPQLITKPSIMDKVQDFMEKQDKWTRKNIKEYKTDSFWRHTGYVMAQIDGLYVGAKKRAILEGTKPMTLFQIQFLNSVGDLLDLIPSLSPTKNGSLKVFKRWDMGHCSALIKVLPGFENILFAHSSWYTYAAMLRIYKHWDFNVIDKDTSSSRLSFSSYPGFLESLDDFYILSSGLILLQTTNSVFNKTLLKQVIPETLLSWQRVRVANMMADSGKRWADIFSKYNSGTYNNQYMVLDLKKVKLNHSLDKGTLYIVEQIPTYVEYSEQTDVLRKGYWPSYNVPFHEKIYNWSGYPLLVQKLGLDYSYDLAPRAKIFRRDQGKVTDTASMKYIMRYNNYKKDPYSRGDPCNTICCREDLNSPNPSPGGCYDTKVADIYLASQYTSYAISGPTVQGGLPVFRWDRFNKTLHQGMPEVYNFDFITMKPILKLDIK
Sequence of UniProt Q5MIZ7 (Q5MIZ7 whole entry, looked up): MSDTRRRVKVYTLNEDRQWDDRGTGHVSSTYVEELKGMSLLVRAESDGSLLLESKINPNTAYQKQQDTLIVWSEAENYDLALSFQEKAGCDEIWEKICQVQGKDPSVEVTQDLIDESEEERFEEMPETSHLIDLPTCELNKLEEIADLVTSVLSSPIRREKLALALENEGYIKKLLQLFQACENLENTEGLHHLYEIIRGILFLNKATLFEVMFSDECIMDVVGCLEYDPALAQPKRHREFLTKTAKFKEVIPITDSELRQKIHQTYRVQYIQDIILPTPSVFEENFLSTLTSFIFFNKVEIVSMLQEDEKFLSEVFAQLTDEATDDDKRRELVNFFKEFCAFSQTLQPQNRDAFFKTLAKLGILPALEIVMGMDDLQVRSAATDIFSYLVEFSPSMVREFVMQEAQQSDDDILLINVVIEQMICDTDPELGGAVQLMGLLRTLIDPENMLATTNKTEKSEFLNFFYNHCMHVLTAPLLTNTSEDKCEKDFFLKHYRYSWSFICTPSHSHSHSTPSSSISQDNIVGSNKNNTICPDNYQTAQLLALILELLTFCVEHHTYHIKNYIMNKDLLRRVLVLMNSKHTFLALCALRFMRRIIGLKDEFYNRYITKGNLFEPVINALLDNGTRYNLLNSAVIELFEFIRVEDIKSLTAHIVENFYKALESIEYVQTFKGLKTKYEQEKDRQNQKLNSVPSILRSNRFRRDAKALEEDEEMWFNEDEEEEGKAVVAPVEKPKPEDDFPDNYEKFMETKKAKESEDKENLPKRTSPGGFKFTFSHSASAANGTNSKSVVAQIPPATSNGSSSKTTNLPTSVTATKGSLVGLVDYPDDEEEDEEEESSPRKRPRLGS
Sequence of UniProt P31321 (P31321 whole entry, looked up): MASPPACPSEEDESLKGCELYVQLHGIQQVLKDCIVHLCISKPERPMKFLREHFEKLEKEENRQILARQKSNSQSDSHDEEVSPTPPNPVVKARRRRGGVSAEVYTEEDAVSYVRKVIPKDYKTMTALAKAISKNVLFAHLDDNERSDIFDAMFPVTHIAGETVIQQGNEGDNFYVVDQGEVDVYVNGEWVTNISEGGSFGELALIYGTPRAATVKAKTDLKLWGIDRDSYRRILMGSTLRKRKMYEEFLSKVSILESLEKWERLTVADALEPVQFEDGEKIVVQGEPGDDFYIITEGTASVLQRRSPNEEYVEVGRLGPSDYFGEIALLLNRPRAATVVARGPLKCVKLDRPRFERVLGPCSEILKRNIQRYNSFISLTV
Sequence of UniProt P50897 (P50897 whole entry, looked up): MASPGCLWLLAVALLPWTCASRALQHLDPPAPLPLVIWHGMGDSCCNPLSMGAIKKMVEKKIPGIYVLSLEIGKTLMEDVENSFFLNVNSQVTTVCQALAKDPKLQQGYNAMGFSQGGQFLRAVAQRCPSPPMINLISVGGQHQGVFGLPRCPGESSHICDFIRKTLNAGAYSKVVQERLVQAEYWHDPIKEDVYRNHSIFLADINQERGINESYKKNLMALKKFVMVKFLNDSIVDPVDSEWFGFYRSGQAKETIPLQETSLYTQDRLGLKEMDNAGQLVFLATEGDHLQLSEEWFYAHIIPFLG
Sequence of UniProt Q9NP80 (Q9NP80 whole entry, looked up): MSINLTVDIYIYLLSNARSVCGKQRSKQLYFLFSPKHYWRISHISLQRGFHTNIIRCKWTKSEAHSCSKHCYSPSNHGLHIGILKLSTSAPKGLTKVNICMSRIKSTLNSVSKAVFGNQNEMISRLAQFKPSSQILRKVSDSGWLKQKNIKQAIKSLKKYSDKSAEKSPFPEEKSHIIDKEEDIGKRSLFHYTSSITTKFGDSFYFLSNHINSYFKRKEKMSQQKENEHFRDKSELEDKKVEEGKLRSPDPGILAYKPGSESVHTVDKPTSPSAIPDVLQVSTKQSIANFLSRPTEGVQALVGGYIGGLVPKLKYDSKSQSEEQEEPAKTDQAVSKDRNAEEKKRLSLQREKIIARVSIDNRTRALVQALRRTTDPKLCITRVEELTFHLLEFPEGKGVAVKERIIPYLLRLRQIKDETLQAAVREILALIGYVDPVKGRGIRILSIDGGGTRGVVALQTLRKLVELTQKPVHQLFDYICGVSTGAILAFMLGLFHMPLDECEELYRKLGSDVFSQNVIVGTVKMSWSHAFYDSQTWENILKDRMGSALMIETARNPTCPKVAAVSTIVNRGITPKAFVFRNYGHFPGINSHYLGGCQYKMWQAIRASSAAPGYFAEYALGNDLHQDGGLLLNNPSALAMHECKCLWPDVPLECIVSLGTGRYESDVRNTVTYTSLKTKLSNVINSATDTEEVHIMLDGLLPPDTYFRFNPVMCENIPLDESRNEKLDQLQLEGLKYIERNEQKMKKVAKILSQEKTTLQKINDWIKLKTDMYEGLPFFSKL
Sequence of UniProt O00628 (O00628 whole entry, looked up): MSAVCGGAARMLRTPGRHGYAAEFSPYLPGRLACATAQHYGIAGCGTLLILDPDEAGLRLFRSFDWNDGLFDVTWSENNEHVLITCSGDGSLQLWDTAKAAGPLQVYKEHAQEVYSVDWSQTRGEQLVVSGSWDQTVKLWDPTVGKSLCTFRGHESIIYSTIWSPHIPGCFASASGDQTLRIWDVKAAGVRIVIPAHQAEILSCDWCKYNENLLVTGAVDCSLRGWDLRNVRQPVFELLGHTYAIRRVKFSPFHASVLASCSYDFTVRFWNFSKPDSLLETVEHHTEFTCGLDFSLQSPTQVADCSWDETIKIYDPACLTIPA

log2 fold change, inactive:
PDCD6 (UniProt O75340) -0.03, PRKAR1B (UniProt P31321) 0.011, PPP4R3B (UniProt Q5MIZ7) 0.014, PUF60 (UniProt Q9UHX1) 0.026, PISD (UniProt Q9UG56) 0.015, PJA2 (UniProt O43164) -0.071, PECAM1 (UniProt P16284) -0.002, PTTG1 (UniProt O95997) -0.077, PIK3C3 (UniProt Q8NEB9) 0.016, PARN (UniProt O95453) -0.009, POMP (UniProt Q9Y244) 0.012, POLR3K (UniProt Q9Y2Y1) -0.063, PPT1 (UniProt P50897) -0.043, PTDSS1 (UniProt P48651) 0.053, PPT2 isoform 3 (UniProt Q9UMR5) -0.019, PIK3R1 (UniProt P27986) -0.002, PIR (UniProt O00625) 0.011, PRKCB isoform 2 (UniProt P05771) 0.046, POP1 (UniProt Q99575) 0.033, PLBD1 (UniProt Q6P4A8) -0.057, PEX7 (UniProt O00628) 0.058, PSMC6 (UniProt P62333) -0.003, PDCD2L (UniProt Q9BRP1) -0.033, PRKCA (UniProt P17252) 0.008, PPP2R5E (UniProt Q16537) -0.009, PRPF38A (UniProt Q8NAV1) -0.014, PNPLA8 (UniProt Q9NP80) -0.077, PSMB4 (UniProt P28070) -0.011, PHKA1 (UniProt P46020) -0.024, PKN1 isoform 2 (UniProt Q16512) 0.046, PEX16 isoform 2 (UniProt Q9Y5Y5) 0.016, PELO (UniProt Q9BRX2) 0.158, PSMC2 (UniProt P35998) -0.03, PCNT (UniProt O95613) -0.001, PELP1 (UniProt Q8IZL8) 0.012, PI4K2A (UniProt Q9BTU6) -0.037, POLR3B (UniProt Q9NW08) 0.075
